Measurements published in PubChem BioAssay AID2716 (Broad Institute, 2010).
In all, about 320,000 compounds went through this assay and about 3,300 (1%) were called active. The full list was thinned out, with actives kept by preference. A number with no mark means an inactive call.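 Rule for the calls: active = every valid replicate shows activation above 250% relative to neutral control wells; inactive = the rest, any valid replicate at or below 250%.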

Assay: yeast Mot1-301 growth rescue at high temperature, primary screen, SUMOylation pathway inhibitor project, S. cerevisiae, ATP luminescence, 38.5C (AID 2716);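 note: OY570 slx delta 5 strain wells were the positive control but not used for scaling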
Settings: S. cerevisiae Mot1-301 growth rescue, at 18.8 µM, stronger effect = higher value, percent above DMSO median, 100 means doubled
For CCN1CCN(c2sc(S(C)(=O)=O)nc2S(=O)(=O)c2ccc(Cl)cc2)CC1, the growth rescue was 2.93%. With COCCCNC(=O)C1CCC(CNS(=O)(=O)c2ccc(OC)cc2)CC1 (centres undefined) the growth rescue was -13.1%. With Cc1nccn1CCC1CCCCN1C(=O)CCc1nnc(-c2ccsc2)o1 (centres undefined) the growth rescue was -11.6%. For COc1cc(CC(=O)N2CCC(n3nccc3NC(=O)C3CC3)CC2)cc(OC)c1OC, the growth rescue was 7.3%. COC(=O)c1ccc2c(C(C)(C)O)c(C(C)(C)O)[nH]c2c1 gave a growth rescue of 6.47%. In the case of Cc1cc(C)c(S(=O)(=O)NCC2CCC(C(=O)NCc3ccc4c(c3)OCO4)CC2)c(C)c1 (centres undefined), the growth rescue was 33.6%. Work on O=C1CC2(CCCCC2)Oc2ccc(OCC(=O)N3CCOCC3)cc21 yielded a growth rescue of -29.5%. With Cc1cc(C)n(CCC(=O)N2CCN(S(=O)(=O)c3ccc(C)c(C)c3)CC2)n1 the growth rescue was 315% (active). With Cc1ccc(OCC(=O)Oc2ccccc2[N+](=O)[O-])cc1 the growth rescue was 330% (active). CCN1CCN(C(C(=O)NC2CCCC2)c2cc3c(cc2[N+](=O)[O-])OCO3)CC1 (centres undefined) gave a growth rescue of -4.81%. For Cc1cc(C)c2c(Cn3ccnc3)cc(=O)oc2c1, the growth rescue was 620% (active). COc1ccc(OCCCC(=O)Oc2ccc(OC)cc2)cc1 gave a growth rescue of -3.53%. O=C(NN1C(=O)C2C3C=CC(C3)C2C1=O)c1ccco1 (centres undefined) gave a growth rescue of -6.66%. COc1ccc(NS(=O)(=O)c2ccc(C(=O)Nc3c(C)n(C)n(-c4ccccc4)c3=O)cc2)cc1 gave a growth rescue of -8.97%. With COc1ccccc1/C=C/C(=O)NC(=S)N1CCOCC1 the growth rescue was 413% (active). For O=C(Cn1ccc2cc(S(=O)(=O)N3CCCC3)ccc21)NCc1ccccc1, the growth rescue was -15.1%. In the case of C/[N+]([O-])=C\c1ccc([N+](=O)[O-])o1, the growth rescue was 330% (active). With CCC(C)(C)NC(=O)C(c1ccc(OC)cc1)N(C(=O)CCC(=O)Nc1cc(C)on1)c1ccc(OC)cc1OC (centres undefined) the growth rescue was -19.3%. In the case of Cc1cc(=O)oc2c1c(C)nn2-c1ccc(Cl)cc1, the growth rescue was -9.75%. For COc1cccc(-n2c(SCC(=O)NC3CCCCC3)nc3n[nH]c(C)c3c2=N)c1, the growth rescue was 1070% (active). With CCOC(=O)C1(Cc2cccc(OC)c2)CCCN(S(=O)(=O)c2cccnc2)C1 (centres undefined) the growth rescue was 568% (active). With CC(CN1CCCCC1)c1ccccc1 (centres undefined) the growth rescue was 7.87%. For NC(=O)C1CCN(C(=O)COc2ccc3c4c(c(=O)oc3c2)CCC4)CC1, the growth rescue was 296% (active). Compound Cc1cc(C)n2nc(SCC(=O)NC(=O)NCc3ccco3)nc2n1 has a growth rescue of 6.86%. In the case of Nc1cc(N)nc(SCc2cccc(F)c2)n1, the growth rescue was 35.9%. Work on CCOc1ccc(Oc2nc(C)cc(OC)n2)nn1 yielded a growth rescue of -10.1%. In the case of Cc1ccc2c(c1)N(CC(=O)N1CCCC(C)C1)C(=O)CO2 (centres undefined), the growth rescue was 1.32%. COc1ccc(/C=N/NC(=O)Cn2cc(C(F)(F)F)ccc2=O)cc1 gave a growth rescue of 0.303%. In the case of O=C(NCc1ccc(Cl)cc1)C(=O)NCC1CCCN1S(=O)(=O)c1cccs1 (centres undefined), the growth rescue was -0.245%. With COc1cccc(CN(C)CC2CCCN(CCc3ccc(Cl)cc3)C2)c1OC (centres undefined) the growth rescue was 535% (active). In the case of Cc1nc2sc(C(c3ccco3)N3CCC4(CC3)OCCO4)c(O)n2n1 (centres undefined), the growth rescue was -10%. Work on CC(C)[C@@H]1NC(=O)c2cc([N+](=O)[O-])cc(I)c2NCCC[C@@H](C(=O)NC(CC(=O)O)C(N)=O)NC(=O)[C@H](CO)NC1=O (some centres undefined) yielded a growth rescue of -3.93%. Compound O=C(NCC#CCSc1nnc(-c2cccc3ccccc23)o1)c1cccs1 has a growth rescue of -7.8%. In the case of CC(=O)N1CCN(S(=O)(=O)c2ccc(C)c([N+](=O)[O-])c2)C1C(C)C (centres undefined), the growth rescue was -18.3%. Cc1ccc(S(=O)(=O)N2CCN(c3ccccc3)CC2)cc1C showed a growth rescue of 11.5%. Compound COc1ccc(Cl)cc1-n1c(C)cc(C(=O)OCC(=O)N2CC(=O)Nc3ccccc32)c1C has a growth rescue of -14.8%. Compound COc1ccccc1NC(=O)COc1ccc(C(=O)OCC(=O)N(C(C)C)C(C)C)cc1OC has a growth rescue of 38.2%. With Cc1ccc(S(=O)(=O)N2[C@@H](c3cccc4ccccc34)C(C(=O)O)=C[C@H]2C(C)(C)C)cc1 the growth rescue was 29.9%. Work on COc1ccc(CNC(=O)COc2cccnc2[N+](=O)[O-])cc1 yielded a growth rescue of -4.39%. For COc1cc(NC(=O)C2=CC(c3ccco3)=NS(=O)(=O)N2C)cc(OC)c1OC, the growth rescue was 446% (active). COc1ccc(N(C)S(=O)(=O)c2cccc3nsnc23)cc1 showed a growth rescue of -12.6%. O=C(/C=C/c1cnc2ccccc2n1)NC1CCCCCC1 gave a growth rescue of 26.5%. In the case of O=C(OC1CCOC1=O)c1cccc(S(=O)(=O)Nc2ccc(F)cc2)c1 (centres undefined), the growth rescue was 535% (active). For CCOC(=O)c1ccccc1N1C(=O)C2Sc3[nH]c(=O)sc3C(/C=C/c3ccccc3)C2C1=O (centres undefined), the growth rescue was 0.0979%. With CCCCNC(=O)Cn1nc(C)c(S(=O)(=O)N2CCOCC2)c1C the growth rescue was -1.53%. Work on O=C(Nc1nn(Cc2ccccc2F)cc1Br)c1cccs1 yielded a growth rescue of 13%. With O=C1CC(c2ccccc2)C(=O)N1c1cccc(O)c1 (centres undefined) the growth rescue was 564% (active). CCOC(=O)c1cnc2ccc(F)cc2c1Nc1ccc2c(c1)OCCO2 showed a growth rescue of 37%. O=c1ccn(Cc2ccccc2Cl)cc1 gave a growth rescue of 1.62%. For O=C(NNS(=O)(=O)c1c(F)cc(F)c(Cl)c1F)C12CC3CC(CC(C3)C1)C2, the growth rescue was 1720% (active). CC(C)c1cc(C(=O)N/N=C/c2ccoc2)c(O)c(C(C)C)c1 showed a growth rescue of 2.88%. Compound Cc1ccsc1C1C(C#N)=C(N)OC2=C1C(=O)CC(C)C2 (centres undefined) has a growth rescue of -1.54%. Work on O=C(CCNC(=O)c1ccc([N+](=O)[O-])cc1)Nc1ccccc1N1CCOCC1 yielded a growth rescue of -1.52%. Compound COc1cccc(NC(=O)COc2cccnc2[N+](=O)[O-])c1 has a growth rescue of 8.97%. COc1ccc(N2C(=O)CC(Sc3n[nH]c(-c4ccc(C)cc4)n3)C2=O)cc1 (centres undefined) gave a growth rescue of 257%. Cc1ccc2c(c1)C(O)(CC(=O)c1cccc(-n3cccc3)c1)C(=O)N2 (centres undefined) gave a growth rescue of -2.84%. For CCc1nccn1S(=O)(=O)c1cccc([N+](=O)[O-])c1, the growth rescue was 1.13%. In the case of COc1ccc(C(C(=O)NC2CCCCC2)N(C(=O)c2snc(C(N)=O)c2N)c2ccccc2OC)cc1 (centres undefined), the growth rescue was -0.518%. Compound O=C(CCCCCN1C(=O)c2cccc3cccc(c23)C1=O)NCc1ccco1 has a growth rescue of -8.72%. O=C(NCCc1ccc(Cl)cc1)C1CCCN1C(=O)NCc1ccccc1 (centres undefined) showed a growth rescue of -4.04%. With NC(=O)c1cc(S(=O)(=O)N2CCCC2)ccc1OCc1ccc(F)cc1 the growth rescue was 359% (active). With Cc1ccc(S(=O)(=O)N2CCOCC2)cc1C(=O)NCc1ccc(F)cc1 the growth rescue was 2.54%. O=C(Nc1ccncc1)c1c(F)cccc1F gave a growth rescue of -9.16%. Work on CCCCNS(=O)(=O)c1ccc(S(=O)(=O)n2cnc3ccccc32)cc1 yielded a growth rescue of -2.08%. Compound CCN(C(=O)CSc1nc(N)cc(=O)[nH]1)C1CCS(=O)(=O)C1 (centres undefined) has a growth rescue of 5.44%. With Cc1ccc(S(=O)(=O)N(C)c2nc3ccccc3n3c(C(C)C)nnc23)cc1 the growth rescue was 138%. For O=c1[nH]n2c(=O)c3c([nH]c2c1N=Nc1ccccc1)CCC3, the growth rescue was -13.5%. Compound NC(=O)c1nnsc1-c1ccc(-c2snnc2C(N)=O)cc1 has a growth rescue of 18.5%. In the case of CCc1c(C)nc(N2CCN(Cc3ccccc3)CC2)[nH]c1=O, the growth rescue was 1390% (active). In the case of O=C(NC1CCCCC1)c1ccc2c(=O)n(CC3CCCO3)c(=O)[nH]c2c1 (centres undefined), the growth rescue was 2310% (active). Work on COc1cccc(CNC(=O)CCCC(=O)Nc2cccc([N+](=O)[O-])c2)c1 yielded a growth rescue of -7.72%. O=S(=O)(Nc1ncnc2sccc12)c1cccc(F)c1 gave a growth rescue of 5.08%. With N#Cc1ccc(S(=O)(=O)NCC(=O)OCC(=O)NCCc2ccccc2)cc1 the growth rescue was 0.284%. With Cc1cc(C)nc(SCc2nnc(SCC(=O)Nc3ncc(C)s3)n2Cc2ccco2)n1 the growth rescue was -12%. CN(C(=O)COC(=O)Cc1ccccc1[N+](=O)[O-])C1CCS(=O)(=O)C1 (centres undefined) gave a growth rescue of -6.84%. In the case of Cc1ccc2nc(-c3ccc(Br)cc3)cn2c1, the growth rescue was -0.961%. With O=C(NCCN1CCOCC1)/C(=C/c1ccc(F)cc1)NC(=O)c1ccccc1 the growth rescue was 93.9%. O=C1C=CN2CCCC2CC1 (centres undefined) gave a growth rescue of 51.5%. CCOc1ccc2nc(N(CCN(C)C)C(=O)c3ccc4ccccc4c3)sc2c1 gave a growth rescue of 74.9%. For Cc1csc(NC(=S)Nc2cccc(Cl)c2)n1, the growth rescue was 817% (active). With O=C(CCc1ccccc1)NNC(=O)c1ccc(Br)cc1 the growth rescue was 631% (active). Compound Cc1cc(=O)n2nc(N3CCCC(C(=O)NCc4ccc(Cl)cc4)C3)sc2n1 (centres undefined) has a growth rescue of 7.79%. In the case of COc1ccc(-c2[nH]nc3c2C(c2ccncc2)C(C#N)=C(N)O3)cc1 (centres undefined), the growth rescue was 577% (active). Compound CC(=O)N1CCN(S(=O)(=O)c2c(F)cc(F)c(Cl)c2F)CC1 has a growth rescue of 9.01%. Compound CN(C)Cc1c(C#N)c2ccccc2n1C has a growth rescue of 63.2%. With COC(=O)Cn1cc(/C=C/[N+](=O)[O-])c2ccccc21 the growth rescue was 5.69%. COc1cccc(NC(=O)CC2C(=O)NCCN2C(=S)Nc2ccc(F)cc2)c1 (centres undefined) gave a growth rescue of 3.83%. For COC(=O)c1cc(S(=O)(=O)Nc2ccc(C)c(F)c2)c[nH]1, the growth rescue was -5.05%. Work on COc1ccccc1CNS(=O)(=O)c1cc2c3c(c1)CCC(=O)N3CCC2 yielded a growth rescue of -12.2%.
